Experimental data reported in PMC4336329 (PLoS ONE, 2015).
Among all 310,000 compounds or so, about 14,000 (4.5%) showed an effect of 50% or more. The effect is printed as a negative number. The full list was thinned out, with strong results kept by preference.

Target: human ether-à-go-go-related gene (hERG) potassium channel (human, UniProt Q12809)
Assay: primary screen, population patch clamp on CHO cells stably expressing hERG; higher = less effect of the substance
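Also: peak tail current of the secondary pulse compared with the same well before compound.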

Chain of human ether-à-go-go-related gene (hERG) potassium channel (Q12809 whole entry, looked up): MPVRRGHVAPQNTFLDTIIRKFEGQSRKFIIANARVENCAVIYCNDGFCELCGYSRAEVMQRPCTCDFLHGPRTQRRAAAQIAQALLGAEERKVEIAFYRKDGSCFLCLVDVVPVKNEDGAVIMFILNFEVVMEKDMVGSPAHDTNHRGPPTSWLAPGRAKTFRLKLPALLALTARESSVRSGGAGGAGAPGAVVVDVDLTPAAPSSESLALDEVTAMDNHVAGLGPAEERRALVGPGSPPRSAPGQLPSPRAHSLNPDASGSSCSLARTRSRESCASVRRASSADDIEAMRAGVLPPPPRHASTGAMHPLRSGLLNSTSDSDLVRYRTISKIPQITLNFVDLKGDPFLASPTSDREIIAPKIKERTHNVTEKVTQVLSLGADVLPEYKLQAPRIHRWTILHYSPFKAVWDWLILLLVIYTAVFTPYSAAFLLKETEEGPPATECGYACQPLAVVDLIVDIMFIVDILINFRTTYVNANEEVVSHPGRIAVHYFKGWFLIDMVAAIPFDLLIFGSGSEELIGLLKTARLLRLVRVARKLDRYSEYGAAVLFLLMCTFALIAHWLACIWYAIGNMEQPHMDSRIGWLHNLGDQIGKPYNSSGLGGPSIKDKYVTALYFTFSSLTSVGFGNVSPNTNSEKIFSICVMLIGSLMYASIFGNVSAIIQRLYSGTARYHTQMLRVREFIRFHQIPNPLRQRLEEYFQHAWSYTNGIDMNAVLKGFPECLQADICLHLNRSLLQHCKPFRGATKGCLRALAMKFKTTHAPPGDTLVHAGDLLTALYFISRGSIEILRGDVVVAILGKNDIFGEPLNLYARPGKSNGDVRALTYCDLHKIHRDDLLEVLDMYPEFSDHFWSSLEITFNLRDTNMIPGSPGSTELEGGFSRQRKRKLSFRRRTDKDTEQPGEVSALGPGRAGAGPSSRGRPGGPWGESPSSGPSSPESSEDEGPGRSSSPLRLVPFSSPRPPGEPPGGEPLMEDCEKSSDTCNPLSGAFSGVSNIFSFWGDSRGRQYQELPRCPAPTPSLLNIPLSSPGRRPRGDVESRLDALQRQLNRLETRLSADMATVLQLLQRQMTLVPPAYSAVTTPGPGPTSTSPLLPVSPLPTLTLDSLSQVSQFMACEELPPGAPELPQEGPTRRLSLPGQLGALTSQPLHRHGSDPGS

Compound | hERG current change (%, negative = inhibition) at 10uM [%]
CCOc1ccc(CCNC(=O)C2CCN(S(=O)(=O)N3CC(C)CC(C)C3)CC2)cc1OCC (centres unmarked) | 20.7
CCOc1ccc(C(=O)N2CCCC2)cc1OC | -14.7
COc1ccc(-c2nn(-c3ccccc3)cc2CNCCN2CCOC2=O)c(F)c1 | -11.9
Cc1cc(Cl)c(OCCCSc2nc(C)cc(=O)[nH]2)c(Br)c1 | -10.3
Cc1ccc(OCC(O)CN2CCN(CC(O)COC(C)C)CC2)c(C(C)(C)C)c1 (centres unmarked) | -65.2
O=C(C1CCCN(Cc2cccnc2)C1)N1CCCCC1.O=C(O)C(=O)O (centres unmarked) | 7.77
COc1ccccc1-n1cnc2cc(C(=O)NC3CCCC3)ccc21 | -65.5
COCCN(CCOC)S(=O)(=O)c1ccc(C(=O)Nc2ccncc2)cc1 | -11.6
CC1CCCCC1NC(=O)Cn1c(CN2CCCCC2)nc2ccccc2c1=O (centres unmarked) | -24.6
O=C1CCc2cc(S(=O)(=O)N3CCC(C(=O)NCc4ccccc4Cl)CC3)ccc2N1 | 4.83
c1cnc2ccc(C(c3nnnn3C3CCCCC3)N3CCN(C4CCCCC4)CC3)cc2c1 (centres unmarked) | -78.8
Cc1sc2ncnc(NCCN3CCOCC3)c2c1C.O=C(O)C(=O)O | -22.4
CC(=O)c1c(C)n(Cc2ccccc2)c2ccc(O)cc12 | 12.8
CCOP(=O)(OCC)C(NC(=O)Nc1ccc(Cl)cc1)C(=O)N(CC)CC (centres unmarked) | -13.4
CN(CC(=O)OCC(=O)Nc1ccccc1)S(=O)(=O)c1ccc(Cl)cc1 | -19.9
Cl.Fc1ccc(Cn2nnnc2C(c2ccc(Cl)cc2)N2CCSCC2)cc1 (centres unmarked) | -1.72
O=C(NCc1cccs1)c1ccc(CS(=O)Cc2cccc(Cl)c2)o1 (centres unmarked) | -39.6
Cn1c(=O)c2c(ncn2CC(=O)Nc2ccccc2)n(C)c1=O | 13.9
CCCNC(=O)CN1CCC(c2nc3ccccc3[nH]2)CC1 | 15.6
O=S(=O)(NCC(c1cccnc1)N1CCN(c2ccccc2)CC1)c1cccs1 (centres unmarked) | -60.4
CCc1ccc2[nH]c(=O)c(CN(CCCO)C(=O)NCc3ccccc3)cc2c1 | -13
CCOc1ccc(CCNC(=O)C2CCCN(S(=O)(=O)N3CCOCC3)C2)cc1OCC (centres unmarked) | 0.332

Compound | hERG current change (%, negative = inhibition) at 10uM [%]
COc1ccc(C)cc1-n1c(SCC(=O)NC2CC2)nc2ccccc2c1=O | -17.4
C/C(Cl)=C/Cn1c(NCCN(C)C)nc2c1c(=O)n(C)c(=O)n2C | -26.9
COc1ccc(CN2CCN(CCc3ccccc3)C(CCO)C2)c(O)c1 (centres unmarked) | -71.7
CCn1c2c(c3cc(OCC(C)C)ccc31)CCCC2=O | 6.13
CCc1c(C)nc2ncnn2c1N1CCC(C(=O)N2CCN(c3ccc(F)cc3)CC2)CC1 | -67.9
CN(C)C(=S)SCC(=O)Nc1cccc(C(F)(F)F)c1 | -54.6
COCCCNCCOc1ccc(C(C)(C)c2ccccc2)cc1.O=C(O)C(=O)O | -54.5
CCCNC(=O)CN(C)S(=O)(=O)c1c(C)cc(C)cc1C | 6.62
N#Cc1c(SCC(=O)N2CCCCC2)nsc1SCC(=O)N1CCCCC1 | 16.5
COc1ccc(CCNCC(=O)Nc2ccc(OC(F)F)cc2)cc1 | -75.8
CC(=O)NS(=O)(=O)c1ccc(NC(=O)COc2ccc(C(=O)c3ccccc3)cc2)cc1 | 15.8
COc1cc2ccccc2cc1C(=O)N1CCCC(C(F)(F)F)C1 (centres unmarked) | -14.3
COc1ccccc1/C=C/CN1CCC(n2nccc2NC(=O)C2CC2)CC1 | -59.1
CCOc1ncccc1C(=O)Nc1cccc(-c2nnc3n2CCCCC3)c1 | -19.6
Cc1c(C(=O)N2CC(C)OC(C)C2)sc2nc(-c3ccccc3)cn12 (centres unmarked) | -15.2
COc1ccc(-c2noc(N3CCC(C(=O)NCCCN4CC(C)CC(C)C4)CC3)n2)cc1 (centres unmarked) | -18.1
COC(=O)c1ccccc1NC(=S)N1CCC(N2CCCCC2)CC1 | -12.2
Cc1cc(CNC(=O)CC2C(=O)NCCN2Cc2ccc(-c3ccccc3)cc2)nn1C (centres unmarked) | -4.68
COc1ccc(NC(=O)COC(=O)c2c3c(nc4ccccc24)CCCC3)cc1Cl | 9.73
O=C(CC(Cc1ccccc1)C(=O)O)Nc1ccc(F)cc1 (centres unmarked) | 10.4
COc1ccc(CCN2CC(C(=O)N(C)Cc3cccnc3)CC2=O)cc1OC (centres unmarked) | 8.53
CSc1nnc(C)c(=O)n1COC(=O)c1ccc(S(=O)(=O)N2CCCC2)cc1 | -22.8

Compound | hERG current change (%, negative = inhibition) at 10uM [%]
CC(C)OCCCNC(=O)c1cc(-c2cccs2)nc2ccccc12 | 0.89
Cc1ccccc1NC1=CC(=O)CC(C)(C)C1 | -0.789
CCOC(=O)c1oc2ccccc2c1NC(=O)c1ccccc1OC | 16.6
COc1ccc(CNC(=O)CCc2c(C)nc3cc(-c4ccccc4OC)nn3c2C)cc1 | -37.7
Cc1ccc(CN2CCC(N3CCC(C(=O)NCC4CCCO4)CC3)CC2)o1 (centres unmarked) | -4.02
Cn1c(=O)n(-c2ccc(Cl)cc2)c(=O)c2c3c(sc21)COC(C)(C)C3 | 3.68
C=CCc1ccccc1OCC(O)CN1CCN(c2ccc(OC)cc2)CC1.Cl (centres unmarked) | -66.5
CN(C)c1ccc(-c2nc3ccccc3n2C)cc1 | -49.9
O=C(NCCS(=O)(=O)NCc1ccc(F)cc1)c1ccc2c(c1)OCO2 | -39.8
Cc1ccc(S(=O)(=O)N2CCC(C(=O)N[C@H](C(=O)NCc3ccco3)C(C)C)CC2)cc1 | -15.9
COc1cccc2c(=O)c3c([nH]c12)OC(C)(C)C3 | 13
CC1(C)CC(CC(=O)O)(c2ccc(F)cc2)CCO1 (centres unmarked) | 3.33
CN(C)c1ccc(CN2CCCCC2)cc1 | 14.9
Cc1cccc(C)c1NC(=O)CNc1ccccc1 | 5.02
COc1ccc(OC)c(Nc2cc(C)c3ccccc3n2)c1 | 2
O=C(Nc1cccc(S(=O)(=O)N2CCCC2)c1)c1ccc2c(=O)n3c(nc2c1)CCCCC3 | -57.1
O=C(c1cc(-c2ccccc2)n[nH]1)N1CCc2c([nH]c3ccccc23)C1c1ccccn1 (centres unmarked) | 14.5
CCOC(=O)C1C(=O)NC(C)C1c1ccccc1 (centres unmarked) | -4.44
COc1ccccc1CNC(=O)CN1CCC(NC(=O)c2ccccc2F)CC1.Cl | -14.5
COc1ccc(NS(=O)(=O)c2ccc(N3CCOCC3)c(NC(=O)c3ccco3)c2)cc1 | 30.3
CC1Cc2ccccc2N1C(=O)COC(=O)C1(c2ccccc2F)CCCC1 (centres unmarked) | -5.21
C=CCNC(=O)C1CC2Cn3c(nc4cc(C)c(C)cc43)C2N1C (centres unmarked) | -7.6

Compound | hERG current change (%, negative = inhibition) at 10uM [%]
O=C(NCc1ccccc1)c1ccc(Cl)cc1 | 2.26
COCCNC(=O)c1c(N)n(Cc2ccco2)c2nc3ccccc3nc12 | -6.12
O=C(NCCN1CCN(Cc2ccccc2)CC1)c1ccc(CS(=O)(=O)c2ccc(Br)cc2)o1 | -79.8
O=C(OCC(=O)N1CCN(C(=O)c2ccco2)CC1)c1ccccc1NCCO | 12.6
CN(C)c1ccc(S(=O)(=O)N2CCCCC2)cc1NC(=O)CN1C(=O)NC2(CCCC2)C1=O | 8.25
CCCOC(=O)c1ccc(NS(=O)(=O)c2cccs2)cc1 | -6.88
COc1cc2c(cc1OC)C(=O)Cc1ccc3c(c1CN(C)CC2)OCO3 | -54.1
CCc1ccc(-c2nc(SCC(=O)NC3CCS(=O)(=O)C3)n[nH]2)cc1 (centres unmarked) | 4.84
COc1ccc(-c2nc(CS(=O)CC(=O)NCCN3CCCCC3C)c(C)o2)cc1OC (centres unmarked) | 16.8
O=C(c1ccccn1)N1N=C2/C(=C/c3ccc(F)cc3)CCCC2C1c1ccc(F)cc1 (centres unmarked) | -54.3
CCC(=O)c1ccc2ncccc2c1 | 12.2
COc1ccc(/C=N/n2c(=O)[nH]c3c([nH]c4ccc(F)cc43)c2=O)cc1CN1CCCCC1 | -19.1
CCn1c(SCC(=O)Nc2ccc(OC)cc2OC)nc2nc3c(cc2c1=O)COC(C)(C)C3 | -2.49
O=C(Nc1ccc(Cl)c(Cl)c1)N1CCC(N2CCCCC2)CC1 | -63.5
O=C(NC1CC1)c1ccc2c(Cl)c3c(nc2c1)CCCC3 | -63.7
Cc1ccccc1C(=O)NC1CCN(CC(=O)NCc2ccc(F)cc2)CC1 | -44.2
CCc1nnc(NC(=O)CN2CCN(Cc3cccc(OC)c3)CC2)s1 | -19
C=CCn1c(CCNC(=O)c2cccs2)nnc1SCC(=O)c1ccc(Cl)cc1 | -38.5
CCOC(=O)CC(=O)NC1(Cc2ccc(O)cc2)CCCCC1 | 1.06
O=C(c1coc(=O)c2ccccc12)N1CCN(Cc2ccccc2)CC1 | -51.2
